# Measured values reported in PubChem BioAssay AID430 (Sanford-Burnham Center for Chemical Genomics, 2006).
# Out of some 63,000 compounds screened, about 1,100 (1.7%) were called active. The sample holds actives, similar compounds and a random draw of the others, so the mix is not that of the screen. Entries with a potency or affinity are not part of this list. Unmarked numbers belong to inactive results. Rule as the data show it: active = cytotoxicity above about 50%; inactive = the rest.
# Test: cytotoxicity in HPDE-C7 cells, cell-based, fluorescence, HTS (AID 430);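 also: cells exposed to compound for 48 hours before viability readout; 0% = vehicle and 100% = reference cytotoxic drug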
# Conditions: HPDE-C7 pancreatic duct cells viability, at 10 µM, hits give high values
row,Compound,cytotoxicity
1,Cc1cc(O)ccc1Nc1nc(-c2sc(N)nc2C)cs1,1.6%
2,COc1ccc(-c2cc(=O)n(-c3nc4ccccc4[nH]3)[nH]2)cc1,35%
3,O=C1C(=O)N(Cc2ccco2)C(c2cccc(Cl)c2)/C1=C(\O)c1ccc2c(c1)OCCO2 (centres undefined),3.5%
4,COc1cccc(OCc2nc3ncc(Br)cc3[nH]2)c1,61.9% (active)
5,CC(C)OCCCN1C(=O)c2[nH]nc(-c3ccccc3O)c2C1c1cccc(Cl)c1 (centres undefined),-3.6%
6,O=c1cc(-c2ccccc2)[nH]c2ccccc12,60.9% (active)
7,CC12CCC(C(N)=O)(c3nc4ccccc4nc31)C2(C)C (centres undefined),-7.6%
8,CSC1=NCCN1C(=O)c1cccs1,2%
9,CCOC(=O)C1=C(N2CCCCC2)c2cc3c(n2C1=O)CCCC3,10.1%
10,COc1ccc(C(=O)NCCn2cc(SCC(=O)Nc3cc(C)on3)c3ccccc32)cc1OC,-41%
11,CC(NC(=O)c1ccc(CS(=O)(=O)Cc2ccccc2F)o1)c1ccc2c(c1)OCCO2 (centres undefined),-10.6%
12,CCN(CC)CCOc1nc(C)nc2c1oc1ccccc12,-0.5%
13,CCOC(=O)N1CCN(C(=O)C(CC(C)C)NC(=O)C2CCCCC2)CC1 (centres undefined),-6.8%
14,CN(C)CCCN1c2ccccc2CCc2ccc(Cl)cc21,31.8%
15,Clc1ccc(-n2nnnc2Sc2ncnc3sccc23)cc1,4.6%
16,O=C(Nc1ccc(O)cc1)c1ccc(C(=O)c2ccccc2)o1,-1.5%
17,CC1(C)Cc2c(c(N3CCOCC3)nc3snc(Br)c23)CO1,5.4%
18,CCC(C)C(NC(=O)C1CCC(C)CC1)C(=O)NC(C(=O)OC)C(C)C (centres undefined),-5.2%
19,COc1cc(C(=O)N2CCN(c3cccc(C)c3C)CC2)cc(OC)c1OC,67.4% (active)
20,CC1(C)Cc2c(sc3ncn4nc(CCC(=O)O)c(=O)nc4c23)CO1,-23.3%
21,CCOC(=O)C1CCN(C(=O)CNS(=O)(=O)c2cccs2)CC1,-14.6%
22,CCCOc1ccccc1C1CC(=O)Nc2cc3c(cc21)OCCO3 (centres undefined),63% (active)
23,CN1CCN(Cc2cc(COCc3ccccc3)c3cccnc3c2O)CC1,-9.2%

row,Compound,cytotoxicity
1,O=C(NC1CCCc2ccccc21)C1CCN(S(=O)(=O)c2cccc3nonc23)CC1 (centres undefined),-29.1%
2,COc1ccc(C2C(C(C)=O)=C(C)N=c3s/c(=C/c4ccc5c(c4)OCO5)c(=O)n32)cc1 (centres undefined),-4.1%
3,COc1ccc(S(=O)(=O)NCCc2csc(C)n2)cc1C,0.1%
4,COc1cccc(N2CCN(c3ncnc4c3[nH]c3ccc(F)cc34)CC2C)c1 (centres undefined),114% (active)
5,Oc1c(/C=N/c2ncn[nH]2)ccc2ccccc12,54.2% (active)
6,CCOC(=O)C1=C(C)NC(SCC(=O)Nc2cc(C)on2)=C(C#N)C1c1cccs1 (centres undefined),10.6%
7,Cc1cnc(NC(=O)c2c(O)c3cccc4c3n(c2=O)CCC4)s1,52.2% (active)
8,Cc1cc(C)cc(OCc2nnc(SCC(=O)c3ccc(Br)cc3)o2)c1,-22.5%
9,c1coc(CNc2ncnc3sc4c(c23)CCCCC4)c1,-10.2%
10,OCCNc1ncnc2c1c(-c1ccccc1)c(-c1ccccc1)n2Cc1ccco1,37.5%
11,O=C1N2CN(C(c3ccccc3)c3ccccc3)CN=C2SC1(CO)CO,-13.8%
12,COc1ccccc1NC(=O)c1ccc(-c2ccccc2F)o1,-0.2%
13,Nc1c(S(=O)(=O)c2ccccc2)c2nc3ccccc3nc2n1/N=C/c1ccco1,69% (active)
14,CCOCCCn1c(=S)[nH]c2cc(C(=O)NCCN(CC)CC)ccc2c1=O,1.7%
15,Cc1ccc(S(=O)(=O)C(C#N)c2nc3ccccc3nc2N2CCC(C)CC2)cc1 (centres undefined),5.7%
16,Cc1ccc(/C(O)=C2\C(=O)C(=O)N(CC(C)O)C2c2ccc(N(C)C)cc2)cc1 (centres undefined),0%
17,O=C(Nc1ccc(S(=O)(=O)N2CCCc3ccccc32)cc1)C1CCCO1 (centres undefined),3%
18,Cc1cc(C(=O)NCCCN2CCOCC2)n(-c2ccccc2)n1,1.2%
19,CCC(c1nnnn1Cc1cccs1)N1CCN(c2nc3ccccc3s2)CC1 (centres undefined),-1.9%
20,CSc1nnc2n(-c3ccccc3)c(=O)c3c4c(sc3n12)CCC4,11.5%
21,CCOC(=O)c1cn(CC)c2ccc(S(=O)(=O)N3CC(C)CC(C)C3)cc2c1=O (centres undefined),-2%
22,Cc1cc(NC(=O)COC(=O)C(Nc2ccc(C(F)(F)F)cc2Cl)C(C)C)no1 (centres undefined),54.8% (active)
23,O=S(=O)(Nc1cccc(-c2cn3ccsc3n2)c1)c1ccc(F)cc1,33.8%

row,Compound,cytotoxicity
1,CC1(C)Cc2c(c(N3CCOCC3)nc3sc(C(=O)N4CCCCC4)c(N)c23)CO1,-5.3%
2,CC(C)(C)n1nnnc1C(c1ccc(C#N)cc1)N1CCCC2(CCCCC2)C1 (centres undefined),2.3%
3,CCn1c2ccccc2c2cc(/C=N/n3cnnc3)ccc21,10.8%
4,CC(C)OC(=O)c1cn(-c2ccccc2)nc1-c1ccco1,4.8%
5,Cc1c(Cl)cccc1NC(=O)Cn1cccc1,3.2%
6,COc1ccc(-n2c(SCC(=O)c3c(N)n(C)c(=O)n(C)c3=O)nc3ccccc32)cc1,6.1%
7,C=CCn1c(NC(=O)c2ccccc2)c(C#N)c2nc3ccccc3nc21,45.1%
8,COCCOC(=O)c1[nH]c2c(c1C)C(=O)CC(c1ccco1)C2 (centres undefined),60.3% (active)
9,CCC(c1nnnn1C1CCCCC1)N(Cc1ccco1)Cc1cc2ccc(OC)cc2[nH]c1=O (centres undefined),56.8% (active)
10,Cc1nnc(SCC(=O)n2c3c(c4ccccc42)CCCC3)s1,-1%
11,COc1cc2c(C#N)c(N3CCOCC3)nc(N)c2c(N)n1,37.5%
12,COc1cccc(NC2=NC3(CCCCC3)N=C(N)N2)c1,3.1%
13,O=C1c2[nH]nc(-c3ccccc3O)c2C(c2cccc(Cl)c2)N1CC1CCCO1 (centres undefined),32.4%
14,O=C(NCC1CCCO1)C1CC(=O)N(c2ccc(F)c(Cl)c2)C1 (centres undefined),3.4%
15,CCc1nc2ccccc2c(NC(=O)CN2CCC(C)CC2)c1C,8.8%
16,CCOC(=O)Cn1c(=O)n(Cc2ccco2)c(=O)c2ccc(C(=O)NCCc3ccccc3)cc21,7.2%
17,O=C1C=C(O)CC(c2ccc(Cl)cc2)C1 (centres undefined),31.1%
18,Cc1ccc2cc(CN(Cc3cccs3)C(=O)c3ccco3)c3nnnn3c2c1C,22.1%
19,COc1ccccc1C(=O)N1CCN(C(=O)COc2cccc(C)c2)CC1,-7.6%
20,O=C(CN1CCN(c2ccc(F)cc2)CC1)Nc1ccc(-n2cnnn2)cc1,16.2%
21,CCC(NC(C)C)C(O)c1ccc(O)c(O)c1 (centres undefined),15.3%
22,c1csc(-c2csc(-c3cccs3)n2)c1,-4.7%
23,Cc1ccc(-c2cc(-c3ccccc3)c(C#N)c(N)n2)o1,29.8%
